Results from PubChem BioAssay AID1159580 (chemical genetic matrix, 2015).
Screen size: about 5,500 compounds; about 2,000 (36%) were called active. Another 18% or so got no clear call; they are omitted. Cut-off read from the data, not from the text of the source: active = normalized growth mostly below about 0.91 (no sharp cut-off); inconclusive = no clear call, values can overlap the other calls; inactive = mostly above about 0.92. The list shows a part of the results.

Experiment: chemical genetic growth profiling, strain panel (AID 1159580);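 note: tested at 20 µM; growth read once vehicle control cultures reached saturation at 30 °C; 1 = growth at the plate median or of vehicle wells; lower values mean less growth of the strain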
Settings: S. cerevisiae deletion strains, growth OD
[1] = locus YAR019C, strain CDC15, hits give low values
[2] = locus YBL105C, strain PKC1, hits give low values
[3] = locus YBR135W, strain CKS1, hits give low values
[4] = locus YBR136W, strain MEC1, hits give low values
[5] = locus YBR160W, strain CDC28, hits give low values
[6] = locus YDL017W, strain CDC7, hits give low values
[7] = locus YDL028C, strain MPS1, hits give low values
[8] = locus YDL101C, strain DUN1, hits give low values
[9] = locus YDL108W, strain KIN28, hits give low values
[10] = locus YDL132W, strain cdc53, hits give low values
[11] = locus YDL214C, strain PRR2, hits give low values
[12] = locus YDR052C, strain DBF4, hits give low values
[13] = locus YDR054C, strain cdc34, hits give low values
[14] = locus YDR226W, strain ADK1, hits give low values
[15] = locus YDR477W, strain SNF1, hits give low values
[16] = locus YER123W, strain YCK3, hits give low values
[17] = locus YER133W, strain GLC7, hits give low values
[18] = locus YFL009W, strain cdc4, hits give low values
[19] = locus YFL029C, strain CAK1, hits give low values
[20] = locus YFR003C, strain YPI1, hits give low values
[21] = locus YFR019W, strain FAB1, hits give low values
[22] = locus YFR028C, strain CDC14, hits give low values
[23] = locus YGR040W, strain KSS1, hits give low values
[24] = locus YGR052W, strain FMP48, hits give low values
[25] = locus YGR092W, strain DBF2, hits give low values
[26] = locus YHR030C, strain SLT2, hits give low values
[27] = locus YHR079C, strain IRE1, hits give low values
[28] = locus YHR082C, strain KSP1, hits give low values
[29] = locus YHR205W, strain SCH9, hits give low values
[30] = locus YIL147C, strain SLN1, hits give low values
[31] = locus YJL095W, strain BCK1, hits give low values
[32] = locus YJL128C, strain PBS2, hits give low values
[33] = locus YJL157C, strain FAR1, hits give low values
[34] = locus YJR016C, strain ILV3, hits give low values
[35] = locus YJR066W, strain TOR1 (second series), hits give low values
[36] = locus YJR066W, strain TOR1, hits give low values
[37] = locus YKL048C, strain ELM1, hits give low values
[38] = locus YKL067W, strain YNK1, hits give low values
[39] = locus YKL101W, strain HSL1, hits give low values
[40] = locus YKL193C, strain SDS22, hits give low values
[41] = locus YKL203C, strain TOR2, hits give low values
[42] = locus YLR113W, strain HOG1, hits give low values
[43] = locus YLR133W, strain CKI1, hits give low values
[44] = locus YLR403W, strain SFP1, hits give low values
[45] = locus YML070W, strain DAK1, hits give low values
[46] = locus YMR001C, strain CDC5, hits give low values
[47] = locus YMR205C, strain PFK2 (second series), hits give low values
[48] = locus YMR277W, strain FCP1, hits give low values
[49] = locus YNL006W, strain LST8, hits give low values
[50] = locus YNL020C, strain ARK1, hits give low values
[51] = locus YNL161W, strain CBK1, hits give low values
[52] = locus YNL183C, strain NPR1, hits give low values
[53] = locus YNL207W, strain RIO2, hits give low values
[54] = locus YNL222W, strain SSU72, hits give low values
[55] = locus YNL307C, strain MCK1 (second series), hits give low values
[56] = locus YOL078W, strain AVO1, hits give low values
[57] = locus YOL136C, strain PFK27, hits give low values
[58] = locus YOR061W, strain CKA2, hits give low values
[59] = locus YOR119C, strain RIO1, hits give low values
[60] = locus YOR231W, strain MKK1, hits give low values
[61] = locus YOR329C, strain SCD5, hits give low values
[62] = locus YPL031C, strain PHO85, hits give low values
[63] = locus YPL153C, strain RAD53, hits give low values
[64] = locus YPL204W, strain HRR25, hits give low values
[65] = locus YPL209C, strain IPL1, hits give low values
[66] = locus YPL256C, strain CLN2, hits give low values
[67] = locus YPR025C, strain CCL1, hits give low values
[68] = locus YPR106W, strain ISR1, hits give low values
[69] = locus YPR111W, strain DBF20, hits give low values
[70] = strain NNK1, hits give low values
[71] = strain TSCII, hits give low values
[72] = locus YAL013W, strain DEP1, hits give low values
[73] = locus YDR150W, strain NUM1, hits give low values
[74] = locus YGR078C, strain PAC10, hits give low values
[75] = locus YMR263W, strain SAP30, hits give low values
[76] = locus YNL153C, strain GIM3, hits give low values
[77] = locus YNL322C, strain KRE1, hits give low values
[78] = locus YPL055C, strain LGE1, hits give low values
[79] = locus YPL241C, strain CIN2, hits give low values
[80] = locus YAL040C, strain CLN3, hits give low values
[81] = locus YCL061C, strain MRC1 (second series), hits give low values
[82] = locus YDR363W, strain ESC2, hits give low values
[83] = locus YER002W, strain NOP16, hits give low values
[84] = locus YNL175C, strain NOP13, hits give low values
[85] = locus YNL197C, strain WHI3, hits give low values
[86] = locus YNL224C, strain SQS1, hits give low values
[87] = locus YOR083W, strain WHI5 (second series), hits give low values

Measured: normalized growth

COC(=O)C1=C(C)NC(C)=C(C(=O)OC)C1c1ccc(Cl)cc1Cl
inactive: [1] 0.973 | [2] 0.976 | [3] 0.971 | [4] 0.976 | [5] 0.981 | [6] 0.979 | [7] 0.977 | [8] 0.973 | [9] 0.967 | [10] 0.967 | [11] 0.917 | [12] 0.986 | [13] 0.967 | [14] 0.972 | [15] 0.909 | [16] 0.887 | [17] 0.889 | [18] 0.968 | [19] 0.969 | [20] 0.98 | [21] 0.949 | [22] 0.974 | [23] 0.914 | [24] 0.989 | [25] 0.88 | [26] 0.99 | [27] 0.963 | [28] 0.97 | [29] 0.943 | [30] 0.961 | [31] 0.961 | [32] 0.98 | [33] 0.928 | [34] 0.972 | [35] 0.908 | [36] 0.999 | [37] 0.949 | [38] 0.947 | [39] 0.936 | [40] 0.978 | [41] 0.975 | [42] 0.912 | [43] 0.956 | [44] 0.88 | [45] 0.911 | [46] 0.972 | [47] 0.956 | [48] 0.978 | [49] 0.973 | [50] 0.94 | [51] 0.987 | [52] 0.985 | [53] 0.973 | [54] 0.973 | [55] 0.947 | [56] 0.991 | [57] 0.918 | [58] 0.93 | [59] 0.945 | [60] 0.933 | [61] 0.984 | [62] 0.884 | [63] 0.866 | [64] 0.898 | [65] 0.985 | [66] 0.971 | [67] 0.979 | [68] 0.975 | [69] 0.975 | [70] 0.977 | [71] 0.968

CCOC(=O)C1=C(N)OC2=C(C(=O)CC(C)(C)C2)C1c1ccc(Cl)cc1Cl (configuration not stated)
active: [26] 0.804
inactive: [1] 0.984 | [2] 0.982 | [3] 0.978 | [4] 0.981 | [5] 0.964 | [6] 0.978 | [7] 0.98 | [8] 0.966 | [9] 0.978 | [10] 0.975 | [11] 0.968 | [12] 0.979 | [13] 0.965 | [14] 0.978 | [15] 0.95 | [16] 0.927 | [17] 0.959 | [18] 0.974 | [19] 0.981 | [20] 0.982 | [21] 0.956 | [22] 0.976 | [23] 0.954 | [24] 1.08 | [25] 0.973 | [27] 0.943 | [28] 1.01 | [29] 0.953 | [30] 0.984 | [31] 0.904 | [32] 0.975 | [33] 0.976 | [34] 0.99 | [35] 0.95 | [36] 0.947 | [37] 0.948 | [38] 0.959 | [39] 0.963 | [40] 0.973 | [41] 1 | [42] 0.934 | [43] 0.961 | [44] 0.964 | [45] 0.944 | [46] 0.984 | [47] 0.976 | [48] 0.98 | [49] 0.987 | [50] 0.95 | [51] 0.983 | [52] 0.934 | [53] 0.989 | [54] 0.977 | [55] 0.947 | [56] 0.979 | [57] 0.952 | [58] 0.958 | [59] 1.06 | [60] 0.953 | [61] 0.976 | [62] 0.948 | [63] 0.952 | [64] 0.933 | [65] 0.966 | [66] 0.876 | [67] 0.979 | [68] 0.979 | [69] 0.964 | [70] 0.973 | [71] 0.982

COc1cccc(C2C3=C(CC(C)(C)CC3=O)OC3=C2C(=O)CC(C)(C)C3)c1O
inactive: [72] 1 | locus YBR229C, strain ROT2, hits give low values 0.987 | locus YCL061C, strain MRC1, hits give low values 1.02 | [8] 1.01 | locus YDL134C, strain PPH21, hits give low values 0.978 | [73] 1.04 | locus YEL061C, strain CIN8, hits give low values 0.965 | [74] 1 | [26] 1.08 | locus YHR087W, strain rtc3, hits give low values 0.958 | locus YJR043C, strain POL32, hits give low values 1.03 | locus YJR075W, strain HOC1, hits give low values 1 | locus YKL190W, strain CNB1, hits give low values 0.988 | locus YLR039C, strain RIC1, hits give low values 1.08 | locus YLR058C, strain SHM2 (second series), hits give low values 0.991 | locus YLR085C, strain ARP6, hits give low values 0.977 | locus YLR262C, strain YPT6, hits give low values 1.04 | locus YML094W, strain GIM5, hits give low values 1.01 | locus YMR219W, strain ESC1, hits give low values 1 | [75] 0.999 | locus YMR307W, strain GAS1, hits give low values 0.876 | locus YNL128W, strain TEP1, hits give low values 0.983 | [76] 1 | locus YNL298W, strain CLA4 (second series), hits give low values 0.927 | [77] 0.993 | locus YNR030W, strain Alg12, hits give low values 0.977 | locus YOL006C, strain TOP1, hits give low values 0.947 | [78] 1 | [79] 1.01 | locus YPR135W, strain CTF4, hits give low values 0.976

C[C@H](Cc1ccc(O)c(O)c1)[C@@H](C)Cc1ccc(O)c(O)c1
inactive: [80] 1.07 | [83] 0.979 | [74] 0.986 | [76] 0.863 | [84] 0.946 | [85] 0.969 | [86] 0.966 | [87] 0.925
active: [72] 0.783 | [81] 0.811 | [82] 0.745 | [77] 0.478 | [78] 0.77 | [79] 0.578

NC(Cc1ccc(O)c(O)c1)C(=O)O (configuration not stated)
inactive: [72] 0.997 | [80] 1.02 | [81] 0.977 | [73] 0.955 | [82] 1.02 | [83] 1.01 | [75] 1.01 | [84] 1.01 | [85] 1.03 | [86] 1.01 | [87] 0.97
